# In paper PMC11006913:
# Residue numbers refer to the chain shown, from its start.
# How the values were obtained:
# Assay in all cases: PBM; 200 nM protein, PBS
# Conditions in all cases: dsDNA, one strand shown
# [1] = biological target: NKX2-5 (Homo sapiens, UniProt P52952 125-210, R139K)
# [2] = biological target: HOXB4 (Homo sapiens, UniProt P17483 148-234)
# [3] = biological target: HOXB4 (Homo sapiens, UniProt P17483 148-234, V174I)
# [4] = biological target: NKX2-5 (Homo sapiens, UniProt P52952 125-210)
# NKX2-5 (Homo sapiens, UniProt P52952 125-210), sequence (P52952 125-210): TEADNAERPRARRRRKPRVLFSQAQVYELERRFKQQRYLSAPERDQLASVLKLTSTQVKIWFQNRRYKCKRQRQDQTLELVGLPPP
# [5] = biological target: SHOX (Homo sapiens, UniProt O15266 103-189)
# SHOX, sequence (O15266 103-189): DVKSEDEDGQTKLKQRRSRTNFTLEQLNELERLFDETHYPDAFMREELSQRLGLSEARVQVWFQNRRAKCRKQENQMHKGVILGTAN
# [6] = biological target: T1, VENTX (Homo sapiens, UniProt O95231 78-163, R121Q)
# T1 sequence: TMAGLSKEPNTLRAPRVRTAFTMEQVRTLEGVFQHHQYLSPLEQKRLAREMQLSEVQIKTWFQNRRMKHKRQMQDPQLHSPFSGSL
# [7] = biological target: T2, VENTX (Homo sapiens, UniProt O95231 78-163)
# T2 sequence: T1 sequence with Q44R
# [8] = biological target: T3, VENTX (Homo sapiens, UniProt O95231 78-163, Y115F)
# T3 sequence: T1 sequence with Y38F, Q44R
# [9] = biological target: T4, NKX2-6 (Homo sapiens, UniProt A6NCS4 118-204)
# T4 sequence: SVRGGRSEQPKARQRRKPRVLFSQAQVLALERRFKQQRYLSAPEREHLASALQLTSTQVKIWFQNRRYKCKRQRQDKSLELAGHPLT
# [10] = biological target: T5, NKX2-6 (Homo sapiens, UniProt A6NCS4 118-204, F151L)
# T5 sequence: T4 sequence with F34L
# [11] = biological target: T6, NKX2-4 (Homo sapiens, UniProt Q9H2Z4 175-261, P217L)
# T6 sequence: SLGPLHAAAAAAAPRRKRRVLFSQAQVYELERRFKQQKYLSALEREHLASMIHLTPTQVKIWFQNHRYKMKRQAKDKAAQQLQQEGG
# [12] = biological target: T7, NKX2-4 (Homo sapiens, UniProt Q9H2Z4 175-261, T231S)
# T7 sequence: T6 sequence with L43P, T57S
# [13] = biological target: T8, NKX2-4 (Homo sapiens, UniProt Q9H2Z4 175-261)
# T8 sequence: T6 sequence with L43P
# [14] = biological target: T9, NKX2-6 (Homo sapiens, UniProt A6NCS4 118-204, R150C)
# T9 sequence: T4 sequence with R33C
# [15] = biological target: T10, NKX2-4 (Homo sapiens, UniProt Q9H2Z4 175-261, R246Q)
# T10 sequence: T6 sequence with L43P, R72Q
# [16] = biological target: NKX3-2 (Homo sapiens, UniProt P78367 192-278, P234S)
# NKX3-2 (Homo sapiens, UniProt P78367 192-278, P234S), sequence (P78367 192-278 P234S): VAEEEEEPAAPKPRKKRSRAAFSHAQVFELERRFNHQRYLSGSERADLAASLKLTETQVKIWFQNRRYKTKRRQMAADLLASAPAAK
# [17] = biological target: NKX3-2 (Homo sapiens, UniProt P78367 192-278)
# NKX3-2 (Homo sapiens, UniProt P78367 192-278), sequence (P78367 192-278): as the sequence (P78367 192-278 P234S) above, with S43P counted along it
# HOXB4 (Homo sapiens, UniProt P17483 148-234), sequence (P17483 148-234): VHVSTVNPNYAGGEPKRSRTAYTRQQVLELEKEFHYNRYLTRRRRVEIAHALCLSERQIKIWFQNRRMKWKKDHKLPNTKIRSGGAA
# HOXB4 (Homo sapiens, UniProt P17483 148-234, V174I), sequence (P17483 148-234 V174I): as the sequence (P17483 148-234) above, with V27I counted along it
# NKX2-5 (Homo sapiens, UniProt P52952 125-210, R139K), sequence (P52952 125-210 R139K): as the sequence (P52952 125-210) above, with R15K counted along it
sequence,measurement,setting,value
CCCGGCGG,binding signal,[1],"8.56 upbm affinity estimate (log intensity, higher = more binding, comparable within an allelic series)"
same,binding signal,[2],"7.64 upbm affinity estimate (log intensity, higher = more binding, comparable within an allelic series)"
same,binding signal,[3],"7.61 upbm affinity estimate (log intensity, higher = more binding, comparable within an allelic series)"
same,binding signal,[4],"8.58 upbm affinity estimate (log intensity, higher = more binding, comparable within an allelic series)"
ACCCGGGC,binding signal,[1],"8.96 upbm affinity estimate (log intensity, higher = more binding, comparable within an allelic series)"
same,binding signal,[5],"7.11 upbm affinity estimate (log intensity, higher = more binding, comparable within an allelic series)"
same,binding signal,[4],"8.92 upbm affinity estimate (log intensity, higher = more binding, comparable within an allelic series)"
CGGGCTCC,binding signal,[1],"8.64 upbm affinity estimate (log intensity, higher = more binding, comparable within an allelic series)"
same,binding signal,[2],"6.66 upbm affinity estimate (log intensity, higher = more binding, comparable within an allelic series)"
same,binding signal,[6],"7.54 upbm affinity estimate (log intensity, higher = more binding, comparable within an allelic series)"
same,binding signal,[7],"6.97 upbm affinity estimate (log intensity, higher = more binding, comparable within an allelic series)"
same,binding signal,[8],"7.32 upbm affinity estimate (log intensity, higher = more binding, comparable within an allelic series)"
same,binding signal,[3],"6.92 upbm affinity estimate (log intensity, higher = more binding, comparable within an allelic series)"
same,binding signal,[9],"9.11 upbm affinity estimate (log intensity, higher = more binding, comparable within an allelic series)"
same,binding signal,[10],"9.07 upbm affinity estimate (log intensity, higher = more binding, comparable within an allelic series)"
same,binding signal,[4],"8.58 upbm affinity estimate (log intensity, higher = more binding, comparable within an allelic series)"
ATCAAGTG,binding signal,[1],"12.8 upbm affinity estimate (log intensity, higher = more binding, comparable within an allelic series)"
same,binding signal,[2],"10.2 upbm affinity estimate (log intensity, higher = more binding, comparable within an allelic series)"
same,binding signal,[11],"12.6 upbm affinity estimate (log intensity, higher = more binding, comparable within an allelic series)"
same,binding signal,[12],"13 upbm affinity estimate (log intensity, higher = more binding, comparable within an allelic series)"
same,binding signal,[13],"12.4 upbm affinity estimate (log intensity, higher = more binding, comparable within an allelic series)"
same,binding signal,[3],"10.4 upbm affinity estimate (log intensity, higher = more binding, comparable within an allelic series)"
same,binding signal,[14],"12 upbm affinity estimate (log intensity, higher = more binding, comparable within an allelic series)"
same,binding signal,[9],"13.7 upbm affinity estimate (log intensity, higher = more binding, comparable within an allelic series)"
same,binding signal,[15],"13.1 upbm affinity estimate (log intensity, higher = more binding, comparable within an allelic series)"
same,binding signal,[10],"10.7 upbm affinity estimate (log intensity, higher = more binding, comparable within an allelic series)"
same,binding signal,[4],"12.6 upbm affinity estimate (log intensity, higher = more binding, comparable within an allelic series)"
ACGGCGGC,binding signal,[1],"9 upbm affinity estimate (log intensity, higher = more binding, comparable within an allelic series)"
same,binding signal,[2],"7.36 upbm affinity estimate (log intensity, higher = more binding, comparable within an allelic series)"
same,binding signal,[3],"7.56 upbm affinity estimate (log intensity, higher = more binding, comparable within an allelic series)"
same,binding signal,[4],"8.98 upbm affinity estimate (log intensity, higher = more binding, comparable within an allelic series)"
CGCCCGAG,binding signal,[1],"8.73 upbm affinity estimate (log intensity, higher = more binding, comparable within an allelic series)"
same,binding signal,[2],"7.76 upbm affinity estimate (log intensity, higher = more binding, comparable within an allelic series)"
same,binding signal,[3],"7.79 upbm affinity estimate (log intensity, higher = more binding, comparable within an allelic series)"
same,binding signal,[4],"8.76 upbm affinity estimate (log intensity, higher = more binding, comparable within an allelic series)"
AGCACTTA,binding signal,[1],"12.9 upbm affinity estimate (log intensity, higher = more binding, comparable within an allelic series)"
same,binding signal,[11],"12.6 upbm affinity estimate (log intensity, higher = more binding, comparable within an allelic series)"
same,binding signal,[12],"13 upbm affinity estimate (log intensity, higher = more binding, comparable within an allelic series)"
same,binding signal,[13],"12.5 upbm affinity estimate (log intensity, higher = more binding, comparable within an allelic series)"
same,binding signal,[14],"12 upbm affinity estimate (log intensity, higher = more binding, comparable within an allelic series)"
same,binding signal,[9],"13.7 upbm affinity estimate (log intensity, higher = more binding, comparable within an allelic series)"
same,binding signal,[15],"13.1 upbm affinity estimate (log intensity, higher = more binding, comparable within an allelic series)"
same,binding signal,[10],"11.3 upbm affinity estimate (log intensity, higher = more binding, comparable within an allelic series)"
same,binding signal,[16],"12.9 upbm affinity estimate (log intensity, higher = more binding, comparable within an allelic series)"
same,binding signal,[4],"12.8 upbm affinity estimate (log intensity, higher = more binding, comparable within an allelic series)"
same,binding signal,[17],"12.9 upbm affinity estimate (log intensity, higher = more binding, comparable within an allelic series)"
ACGCGCAG,binding signal,[1],"8.62 upbm affinity estimate (log intensity, higher = more binding, comparable within an allelic series)"
same,binding signal,[5],"7.05 upbm affinity estimate (log intensity, higher = more binding, comparable within an allelic series)"
same,binding signal,[14],"9.46 upbm affinity estimate (log intensity, higher = more binding, comparable within an allelic series)"
same,binding signal,[4],"8.69 upbm affinity estimate (log intensity, higher = more binding, comparable within an allelic series)"
CACTTTAA,binding signal,[1],"12.4 upbm affinity estimate (log intensity, higher = more binding, comparable within an allelic series)"
same,binding signal,[5],"8.82 upbm affinity estimate (log intensity, higher = more binding, comparable within an allelic series)"
same,binding signal,[11],"12.5 upbm affinity estimate (log intensity, higher = more binding, comparable within an allelic series)"
same,binding signal,[12],"12.9 upbm affinity estimate (log intensity, higher = more binding, comparable within an allelic series)"
same,binding signal,[13],"12.3 upbm affinity estimate (log intensity, higher = more binding, comparable within an allelic series)"
same,binding signal,[14],"11.7 upbm affinity estimate (log intensity, higher = more binding, comparable within an allelic series)"
same,binding signal,[9],"13.4 upbm affinity estimate (log intensity, higher = more binding, comparable within an allelic series)"
same,binding signal,[15],"13 upbm affinity estimate (log intensity, higher = more binding, comparable within an allelic series)"
same,binding signal,[10],"10.7 upbm affinity estimate (log intensity, higher = more binding, comparable within an allelic series)"
same,binding signal,[16],"12.5 upbm affinity estimate (log intensity, higher = more binding, comparable within an allelic series)"
same,binding signal,[4],"12.4 upbm affinity estimate (log intensity, higher = more binding, comparable within an allelic series)"
same,binding signal,[17],"12.6 upbm affinity estimate (log intensity, higher = more binding, comparable within an allelic series)"
